Assay [1] is described as follows: P-glycoprotein substrates identified in KB-8-5-11 adenocarcinoma cell line, qHTS therapeutic library screen (AID 1346987). Note: nearly all actives have a fitted effect of over 65% in size. An outline of the steps: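 KB-8-5-11: colchicine-selected sub-line of KB-3-1 over-expressing P-gp; assay medium lacked colchicine. 72 h drug exposure at 37 degree C, CellTiter-Glo.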
On the technique in general: In qHTS, concentration-response curves come from the screen itself.

The nature of assay [2]: NS1 protein of Zika virus - qHTS assay to identify small molecule inhibitors in human HEK 293 cells (AID 1347053). Note: nearly all actives have a fitted effect of over 55% in size. An outline of the steps: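 HEK 293; 20 h pre-culture, 37 C/5% CO2; cpd 1 h pre-infection; ZIKV MR766, MOI = 0.5, 24 h, 37 C; TR-FRET NS1 readout (two anti-NS1 Abs); norm. to no-virus vs infected.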

Structures are written as SMILES. Records with an inconclusive call do not appear. Entries that show only a call come without a potency. Calls of active or inactive are those of the source. Calls come from the whole dose curve; as a rule, active = well fitted curve in the direction sought with a large enough effect; inconclusive = small, poorly fitted or top-dose-only effect, or another doubt; inactive = no such curve, though single readings can be large; an effect the other way counts as inactive or inconclusive.
Potency is the fitted concentration of half-maximal effect.

As for `CCC(c1ccc(O)cc1)C(CC)c1ccc(O)cc1` (centres undefined), the Potency entry in assay [1] and in assay [2] was “inactive” in each case.
For `Cc1csc(-c2nnc(Nc3ccc(Oc4ncccc4-c4ccnc(N)n4)cc3)c3ccccc23)c1`, in assay [2], the Potency result was “inactive”.
With `CN1CC(=O)NC1=NC(=O)Nc1cccc(Cl)c1`, the Potency result in assay [1] and in assay [2] was “inactive” throughout.
For the compound `O=c1[nH]c(=O)n([C@H]2C[C@@H](O)[C@@H](CO)O2)cc1I`, the Potency entry in assay [1] and in assay [2] was “inactive” throughout.
Regarding `CC(=O)OCC(=O)[C@@]12OC(C)(C)O[C@H]1C[C@H]1[C@@H]3C[C@H](F)C4=CC(=O)C=C[C@]4(C)[C@@]3(F)[C@@H](O)C[C@@]12C`, the Potency result in assay [2] is “inactive”.
With `N#CC(=C1Nc2ccccc2S1)c1ccnc(OCc2ccc(CN3CCOCC3)cc2)n1`, the Potency result in assay [1] and in assay [2] was “inactive” each time.
Take `CCNC(=O)CCCC=CC[C@@H]1[C@H](C=CC(O)CCc2ccccc2)[C@@H](O)C[C@@H]1O` (some centres undefined): the Potency result in assay [1] and in assay [2] was “inactive” in each case.
As for `Fc1ccc(C(c2ccc(F)cc2)N2CCN(CC=Cc3ccccc3)CC2)cc1`, the Potency entry in assay [2] was “inactive”.
In the case of `NC(=O)c1noc([C@H](CCCC2CCCCC2)CC(=O)NO)n1`, the Potency in assay [2] was 13.2 µM (active).
On the same count and under the same terms, under `CCNC(=O)Nc1ccc(Oc2ncnc(N)c2C=NOC)cc1Cl` stands “inactive”.
As to `C[C@H]1[C@H](O)O[C@@H]2O[C@@]3(C)CC[C@@H]4[C@H](C)CC[C@@H]1[C@@]24OO3`, the Potency is 18.7 µM (active) in assay [1] and 26.4 µM (active) in assay [2].
On to `CCC[C@H](N[C@@H](C)C(=O)N1[C@@H]2CCCC[C@H]2C[C@H]1C(=O)O)C(=O)OCC`, for which the Potency entry in assay [2] is “inactive”.
As for `COc1nccc(-c2c(-c3ccc(F)cc3)ncn2C2CCC(O)CC2)n1` (centres undefined), the Potency entry in assay [1] and in assay [2] was “inactive” each time.
In the case of `NC[C@H]1O[C@H](O[C@@H]2[C@@H](O)[C@@H](O[C@H]3O[C@H](CO)[C@@H](O)[C@H](N)[C@@H]3O)[C@H](N)C[C@@H]2N)[C@H](O)[C@@H](O)[C@H]1O`, the Potency result in assay [1] and in assay [2] was “inactive” throughout.
Take `COc1cc(N2CCN(C)CC2)ccc1Nc1nc(N)c(C(=O)c2c(Cl)cccc2Cl)s1`: the Potency entry in assay [2] is “inactive”.
Regarding `CCC(=C(c1ccc(O)cc1)c1ccc(OCCNC)cc1)c1ccccc1`, in assay [2], the Potency result was “inactive”.
On to `Cc1ccc2c(=O)c3cccc(CC(=O)O)c3oc2c1C`, for which the Potency entry in assay [1] and in assay [2] was “inactive” in each case.
In the case of `C=C1[C@H](n2cnc3c(=O)[nH]c(N)nc32)C[C@H](O)[C@H]1CO`, the Potency result in assay [2] was “inactive”.
For `O=c1cc(-c2ccc(O)c(O)c2)oc2cc(O)cc(O)c12`, the Potency entry in assay [1] and in assay [2] was “inactive” throughout.
Consider `CN(C)CCN(Cc1ccc(Cl)cc1)c1ccccn1`, for which the Potency result in assay [1] and in assay [2] was “inactive” throughout.
Turning to `N#CC(c1ccc(Cl)cc1)c1c(Cl)cc(-n2ncc(=O)[nH]c2=O)cc1Cl` (centres undefined), the Potency result in assay [1] and in assay [2] was “inactive” each time.
For the compound `CC[C@H](C)n1cc(C)c2c(C(=O)NCc3c(C)cc(C)[nH]c3=O)cc(-c3ccc(N4CCNCC4)nc3)cc21`, in assay [2], the Potency result is “inactive”.

The values are drawn from PubChem BioAssay (NCATS).
